# Assays:
# Assay in all cases: DAPPL (digital affinity profiling via proximity ligation, sequencing); 10 mM Tris-HCl pH 7.5, 50 mM NaCl, 1 mM DTT, 4% glycerol, room temperature, 30 min; GST-TFs on glutathione beads, 16-mer random dsDNA library, 0.1% formaldehyde crosslink after washing; high values mean tight binding
# Settings in all cases: protein: recombinant; tags: N-terminal GST; dsDNA, one strand shown
# FLI1 = target: T1, FLI1 (Homo sapiens, UniProt Q01543 1-452)
# T1 sequence: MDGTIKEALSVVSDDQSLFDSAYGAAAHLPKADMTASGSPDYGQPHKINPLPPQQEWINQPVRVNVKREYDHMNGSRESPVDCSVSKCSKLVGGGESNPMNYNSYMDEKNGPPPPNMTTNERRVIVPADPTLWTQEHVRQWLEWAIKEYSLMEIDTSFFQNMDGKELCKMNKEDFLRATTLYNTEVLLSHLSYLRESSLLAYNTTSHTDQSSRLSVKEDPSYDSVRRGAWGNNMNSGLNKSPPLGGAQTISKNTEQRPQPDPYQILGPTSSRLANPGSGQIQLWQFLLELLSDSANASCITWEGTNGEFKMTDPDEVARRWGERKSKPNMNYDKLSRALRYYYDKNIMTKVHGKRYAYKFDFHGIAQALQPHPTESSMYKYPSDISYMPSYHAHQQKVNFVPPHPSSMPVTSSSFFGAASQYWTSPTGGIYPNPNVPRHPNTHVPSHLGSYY
# Outline: (§1)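 Binding signal is defined as a hexamer's read frequency for one factor over its frequency for the tag-only sample. To obtain reads, GST-fused human transcription factors were expressed in yeast, captured on glutathione beads, barcoded with DNA and pooled with that sample. Pools met 200 nmole of a 16-mer random double-stranded DNA library in Tris/NaCl/DTT/glycerol buffer for 30 min at room temperature before washing, 0.1% formaldehyde crosslinking, proximity ligation (BsaI/T4 ligase, 1 h, 37 °C), PCR and Illumina NextSeq500 sequencing.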
# ELK1 = target: T2, ELK1 (Homo sapiens, UniProt P19419 1-428)
# T2 sequence: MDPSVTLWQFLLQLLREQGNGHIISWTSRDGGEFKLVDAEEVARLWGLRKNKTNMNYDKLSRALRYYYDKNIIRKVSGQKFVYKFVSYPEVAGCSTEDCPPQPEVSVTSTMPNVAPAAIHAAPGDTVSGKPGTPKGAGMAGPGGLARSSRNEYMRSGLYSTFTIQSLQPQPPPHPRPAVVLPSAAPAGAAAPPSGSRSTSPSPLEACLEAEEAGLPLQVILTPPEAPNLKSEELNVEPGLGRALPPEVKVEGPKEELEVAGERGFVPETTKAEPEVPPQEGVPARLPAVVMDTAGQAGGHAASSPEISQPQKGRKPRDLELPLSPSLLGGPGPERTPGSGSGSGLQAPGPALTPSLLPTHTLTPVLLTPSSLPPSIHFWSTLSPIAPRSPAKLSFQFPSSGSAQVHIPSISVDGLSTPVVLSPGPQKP
# Outline: as §1
# GABPA = target: T3, GABPA (Homo sapiens, UniProt Q06546 1-454)
# T3 sequence: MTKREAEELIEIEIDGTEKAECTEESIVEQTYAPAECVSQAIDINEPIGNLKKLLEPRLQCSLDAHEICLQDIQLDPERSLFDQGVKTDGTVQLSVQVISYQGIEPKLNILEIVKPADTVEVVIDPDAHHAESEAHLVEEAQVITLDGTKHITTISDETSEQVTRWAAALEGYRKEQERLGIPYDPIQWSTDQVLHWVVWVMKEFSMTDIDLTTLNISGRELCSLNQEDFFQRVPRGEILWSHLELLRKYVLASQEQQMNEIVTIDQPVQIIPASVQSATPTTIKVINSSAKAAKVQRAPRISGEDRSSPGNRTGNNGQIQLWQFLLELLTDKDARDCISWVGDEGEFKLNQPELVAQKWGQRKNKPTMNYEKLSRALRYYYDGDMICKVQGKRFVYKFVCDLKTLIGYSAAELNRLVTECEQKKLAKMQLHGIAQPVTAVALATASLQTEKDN
# Outline: as §1
# ERG = target: T4, ERG (Homo sapiens, UniProt P11308 1-479)
# T4 sequence: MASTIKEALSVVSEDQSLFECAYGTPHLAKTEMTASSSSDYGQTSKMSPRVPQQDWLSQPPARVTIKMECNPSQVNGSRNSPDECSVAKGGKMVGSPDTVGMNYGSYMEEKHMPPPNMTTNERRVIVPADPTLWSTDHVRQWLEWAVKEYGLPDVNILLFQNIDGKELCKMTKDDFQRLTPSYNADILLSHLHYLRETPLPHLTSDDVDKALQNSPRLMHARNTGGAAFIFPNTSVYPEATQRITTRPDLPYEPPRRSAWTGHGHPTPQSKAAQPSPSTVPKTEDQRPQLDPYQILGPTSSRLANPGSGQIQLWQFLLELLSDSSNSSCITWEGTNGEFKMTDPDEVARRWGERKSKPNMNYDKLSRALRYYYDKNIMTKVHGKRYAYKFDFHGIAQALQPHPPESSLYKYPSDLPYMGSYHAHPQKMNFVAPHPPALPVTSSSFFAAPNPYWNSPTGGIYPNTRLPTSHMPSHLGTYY
# Outline: as §1
# ELF1 = ELF1 (Homo sapiens, UniProt P32519 1-619)
# ELF1, sequence (P32519 whole entry): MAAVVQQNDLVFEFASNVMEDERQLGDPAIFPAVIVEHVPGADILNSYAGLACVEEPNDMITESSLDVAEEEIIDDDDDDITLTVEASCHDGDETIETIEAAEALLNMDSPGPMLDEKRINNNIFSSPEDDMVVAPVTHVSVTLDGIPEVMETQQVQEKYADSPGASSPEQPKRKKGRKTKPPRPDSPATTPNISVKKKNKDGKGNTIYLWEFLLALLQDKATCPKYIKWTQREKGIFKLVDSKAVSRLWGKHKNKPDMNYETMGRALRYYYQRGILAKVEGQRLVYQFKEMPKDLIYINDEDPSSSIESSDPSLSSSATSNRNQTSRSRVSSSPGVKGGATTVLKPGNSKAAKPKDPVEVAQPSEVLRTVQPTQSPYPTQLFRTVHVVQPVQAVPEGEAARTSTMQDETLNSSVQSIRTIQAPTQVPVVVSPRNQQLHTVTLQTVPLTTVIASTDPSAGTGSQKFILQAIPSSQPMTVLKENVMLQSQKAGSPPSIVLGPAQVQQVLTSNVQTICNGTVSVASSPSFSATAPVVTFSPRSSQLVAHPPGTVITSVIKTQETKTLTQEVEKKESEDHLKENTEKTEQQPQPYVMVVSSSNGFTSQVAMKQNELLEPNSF
# Outline: as §1
# EHF = target: T5, EHF (Homo sapiens, UniProt Q9NZC4 1-300)
# T5 sequence: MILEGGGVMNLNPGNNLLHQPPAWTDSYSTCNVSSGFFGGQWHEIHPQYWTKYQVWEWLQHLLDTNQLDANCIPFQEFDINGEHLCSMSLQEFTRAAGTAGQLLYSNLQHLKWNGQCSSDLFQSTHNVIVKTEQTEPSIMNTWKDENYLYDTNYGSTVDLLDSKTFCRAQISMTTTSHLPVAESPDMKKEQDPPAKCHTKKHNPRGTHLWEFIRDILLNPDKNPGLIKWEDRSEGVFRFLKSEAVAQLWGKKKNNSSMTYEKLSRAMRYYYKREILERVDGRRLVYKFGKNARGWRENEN
# Outline: as §1
# SPI1 = SPI1 (Homo sapiens, UniProt P17947 1-270)
# Outline: as §1
# SPIB = SPIB (Homo sapiens, UniProt Q01892 1-262)
# SPIB, sequence (Q01892 whole entry): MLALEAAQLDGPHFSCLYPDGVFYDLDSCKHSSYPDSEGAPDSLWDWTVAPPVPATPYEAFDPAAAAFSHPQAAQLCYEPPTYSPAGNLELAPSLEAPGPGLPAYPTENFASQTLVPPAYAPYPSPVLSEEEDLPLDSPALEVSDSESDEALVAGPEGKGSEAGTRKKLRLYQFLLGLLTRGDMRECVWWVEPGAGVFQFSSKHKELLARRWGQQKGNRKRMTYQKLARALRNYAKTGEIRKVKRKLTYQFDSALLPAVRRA
# Outline: as §1
# ELK3 = target: T6, ELK3 (Homo sapiens, UniProt P41970 1-407)
# T6 sequence: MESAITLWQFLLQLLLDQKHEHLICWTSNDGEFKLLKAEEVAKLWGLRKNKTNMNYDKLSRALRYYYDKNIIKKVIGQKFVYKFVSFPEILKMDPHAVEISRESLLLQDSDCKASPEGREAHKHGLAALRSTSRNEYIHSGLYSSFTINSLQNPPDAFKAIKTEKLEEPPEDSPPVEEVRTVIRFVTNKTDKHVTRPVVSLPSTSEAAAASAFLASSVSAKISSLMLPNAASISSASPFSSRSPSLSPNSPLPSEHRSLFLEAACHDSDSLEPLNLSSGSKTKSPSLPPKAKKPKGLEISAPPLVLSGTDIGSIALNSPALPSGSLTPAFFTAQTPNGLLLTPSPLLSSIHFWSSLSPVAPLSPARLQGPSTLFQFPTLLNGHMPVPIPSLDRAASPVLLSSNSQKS
# Outline: as §1
# FEV = target: T7, FEV (Homo sapiens, UniProt Q99581 1-238)
# T7 sequence: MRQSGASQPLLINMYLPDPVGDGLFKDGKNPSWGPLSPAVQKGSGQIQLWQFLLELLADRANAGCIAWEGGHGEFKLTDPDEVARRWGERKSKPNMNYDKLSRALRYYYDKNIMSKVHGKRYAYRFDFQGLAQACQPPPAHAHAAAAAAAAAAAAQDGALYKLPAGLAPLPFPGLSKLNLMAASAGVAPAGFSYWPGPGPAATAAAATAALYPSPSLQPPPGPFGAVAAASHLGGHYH
# Outline: as §1
# ETV5 = ETV5 (Homo sapiens, UniProt P41161 1-510)
# ETV5, sequence (P41161 whole entry): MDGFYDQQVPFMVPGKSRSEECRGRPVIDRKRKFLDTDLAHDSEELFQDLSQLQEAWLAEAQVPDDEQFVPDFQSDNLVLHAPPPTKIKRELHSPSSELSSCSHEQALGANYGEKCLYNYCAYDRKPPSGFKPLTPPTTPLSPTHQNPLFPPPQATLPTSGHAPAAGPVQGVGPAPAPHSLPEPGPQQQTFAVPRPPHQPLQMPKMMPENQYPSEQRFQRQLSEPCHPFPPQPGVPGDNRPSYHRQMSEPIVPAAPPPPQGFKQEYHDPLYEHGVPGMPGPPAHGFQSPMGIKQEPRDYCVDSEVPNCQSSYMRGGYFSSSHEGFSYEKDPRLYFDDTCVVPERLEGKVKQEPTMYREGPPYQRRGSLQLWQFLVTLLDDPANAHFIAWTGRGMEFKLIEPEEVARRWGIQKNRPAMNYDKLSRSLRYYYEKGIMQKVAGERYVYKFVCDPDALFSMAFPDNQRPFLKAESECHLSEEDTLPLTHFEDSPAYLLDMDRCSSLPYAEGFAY
# Outline: as §1
# SPIC = target: T8, SPIC (Homo sapiens, UniProt Q8N5J4 1-248)
# T8 sequence: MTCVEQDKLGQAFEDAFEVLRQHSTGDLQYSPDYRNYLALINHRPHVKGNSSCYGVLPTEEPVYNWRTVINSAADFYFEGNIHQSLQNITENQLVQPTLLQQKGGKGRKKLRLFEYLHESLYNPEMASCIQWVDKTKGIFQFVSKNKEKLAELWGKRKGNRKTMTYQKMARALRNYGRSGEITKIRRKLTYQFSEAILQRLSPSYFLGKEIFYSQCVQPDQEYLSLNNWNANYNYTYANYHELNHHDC
# Outline: as §1
# ELF4 = ELF4 (Homo sapiens, UniProt Q99607 1-663)
# ELF4, sequence (Q99607 whole entry): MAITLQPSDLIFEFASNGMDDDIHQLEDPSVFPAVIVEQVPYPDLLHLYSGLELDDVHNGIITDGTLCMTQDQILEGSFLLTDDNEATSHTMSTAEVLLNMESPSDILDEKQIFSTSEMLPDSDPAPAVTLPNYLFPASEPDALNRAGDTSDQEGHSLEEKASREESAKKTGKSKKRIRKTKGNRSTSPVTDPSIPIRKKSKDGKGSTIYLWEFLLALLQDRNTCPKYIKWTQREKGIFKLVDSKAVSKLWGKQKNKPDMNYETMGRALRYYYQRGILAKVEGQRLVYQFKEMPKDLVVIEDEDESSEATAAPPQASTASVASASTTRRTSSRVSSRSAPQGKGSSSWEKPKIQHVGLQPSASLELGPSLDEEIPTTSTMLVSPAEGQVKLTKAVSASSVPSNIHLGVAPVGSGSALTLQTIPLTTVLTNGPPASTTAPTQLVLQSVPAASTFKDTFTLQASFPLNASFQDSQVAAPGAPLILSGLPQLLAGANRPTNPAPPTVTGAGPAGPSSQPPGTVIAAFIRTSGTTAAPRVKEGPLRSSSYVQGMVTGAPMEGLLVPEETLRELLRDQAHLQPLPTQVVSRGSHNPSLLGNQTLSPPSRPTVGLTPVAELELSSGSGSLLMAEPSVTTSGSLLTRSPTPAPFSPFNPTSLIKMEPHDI
# Outline: as §1
# ELK4 = target: T9, ELK4 (Homo sapiens, UniProt P28324-2 1-405)
# T9 sequence: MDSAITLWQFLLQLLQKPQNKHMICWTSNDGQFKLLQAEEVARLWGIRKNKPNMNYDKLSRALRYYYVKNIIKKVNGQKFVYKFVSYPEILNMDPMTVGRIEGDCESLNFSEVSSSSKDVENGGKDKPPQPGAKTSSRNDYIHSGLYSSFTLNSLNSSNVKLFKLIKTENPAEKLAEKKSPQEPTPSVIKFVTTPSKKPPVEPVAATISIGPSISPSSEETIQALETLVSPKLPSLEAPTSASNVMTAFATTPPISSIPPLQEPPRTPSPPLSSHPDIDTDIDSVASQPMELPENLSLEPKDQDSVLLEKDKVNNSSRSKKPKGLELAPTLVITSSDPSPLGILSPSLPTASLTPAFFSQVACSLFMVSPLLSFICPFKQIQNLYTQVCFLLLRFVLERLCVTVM
# Outline: as §1
# ETV2 = target: T10, ETV2 (Homo sapiens, UniProt O00321 1-342)
# T10 sequence: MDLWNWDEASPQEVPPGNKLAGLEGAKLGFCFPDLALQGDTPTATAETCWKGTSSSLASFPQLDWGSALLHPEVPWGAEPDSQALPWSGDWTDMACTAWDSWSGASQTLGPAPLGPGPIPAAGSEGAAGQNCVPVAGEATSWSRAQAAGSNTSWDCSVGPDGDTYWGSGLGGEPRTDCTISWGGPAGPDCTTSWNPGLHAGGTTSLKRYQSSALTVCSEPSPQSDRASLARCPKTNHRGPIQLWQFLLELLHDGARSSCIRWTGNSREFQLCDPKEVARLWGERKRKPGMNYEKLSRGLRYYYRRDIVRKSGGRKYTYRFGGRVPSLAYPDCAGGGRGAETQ
# Outline: as §1
# ELF3 = target: T11, ELF3 (Homo sapiens, UniProt P78545 1-371)
# T11 sequence: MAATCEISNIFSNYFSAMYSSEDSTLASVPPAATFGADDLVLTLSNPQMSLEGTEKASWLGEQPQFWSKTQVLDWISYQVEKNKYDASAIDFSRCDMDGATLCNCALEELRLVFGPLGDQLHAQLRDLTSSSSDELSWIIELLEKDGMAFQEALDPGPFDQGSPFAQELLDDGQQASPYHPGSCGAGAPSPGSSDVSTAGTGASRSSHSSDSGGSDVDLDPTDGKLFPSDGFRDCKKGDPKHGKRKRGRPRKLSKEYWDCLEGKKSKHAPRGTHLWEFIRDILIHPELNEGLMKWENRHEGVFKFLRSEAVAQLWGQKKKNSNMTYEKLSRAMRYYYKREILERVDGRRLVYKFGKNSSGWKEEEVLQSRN
# Outline: as §1
# ETV1 = ETV1 (Homo sapiens, UniProt P50549 1-477)
# ETV1, sequence (P50549 whole entry): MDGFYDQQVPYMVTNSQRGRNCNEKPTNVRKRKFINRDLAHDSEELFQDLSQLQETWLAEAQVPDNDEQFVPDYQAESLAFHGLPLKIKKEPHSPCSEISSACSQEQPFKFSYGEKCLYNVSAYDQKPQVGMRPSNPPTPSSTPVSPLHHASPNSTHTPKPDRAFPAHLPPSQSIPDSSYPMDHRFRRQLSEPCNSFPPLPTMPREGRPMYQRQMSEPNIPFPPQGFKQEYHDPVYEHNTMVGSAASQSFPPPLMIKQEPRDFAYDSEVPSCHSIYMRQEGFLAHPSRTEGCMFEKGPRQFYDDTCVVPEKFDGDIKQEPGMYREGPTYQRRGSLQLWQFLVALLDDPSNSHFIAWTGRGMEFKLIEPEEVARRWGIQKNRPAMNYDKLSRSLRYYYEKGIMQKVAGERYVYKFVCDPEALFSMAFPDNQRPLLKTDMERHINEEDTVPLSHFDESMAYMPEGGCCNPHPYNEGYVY
# Outline: as §1
sequence,measurement,setting,value
GATGCG,binding signal,FLI1,"1.07 fold enrichment (6-mer frequency, TF over GST control)"
same,binding signal,ELK1,"1.14 fold enrichment (6-mer frequency, TF over GST control)"
same,binding signal,GABPA,"1.16 fold enrichment (6-mer frequency, TF over GST control)"
same,binding signal,ERG,"1.16 fold enrichment (6-mer frequency, TF over GST control)"
same,binding signal,ELF1,"1.11 fold enrichment (6-mer frequency, TF over GST control)"
same,binding signal,EHF,"1.16 fold enrichment (6-mer frequency, TF over GST control)"
same,binding signal,SPI1,"1.14 fold enrichment (6-mer frequency, TF over GST control)"
same,binding signal,SPIB,"1.19 fold enrichment (6-mer frequency, TF over GST control)"
same,binding signal,ELK3,"1.1 fold enrichment (6-mer frequency, TF over GST control)"
same,binding signal,FEV,"1.15 fold enrichment (6-mer frequency, TF over GST control)"
same,binding signal,ETV5,"1.14 fold enrichment (6-mer frequency, TF over GST control)"
same,binding signal,SPIC,"1.24 fold enrichment (6-mer frequency, TF over GST control)"
same,binding signal,ELF4,"1.14 fold enrichment (6-mer frequency, TF over GST control)"
same,binding signal,ELK4,"1.32 fold enrichment (6-mer frequency, TF over GST control)"
same,binding signal,ETV2,"1.16 fold enrichment (6-mer frequency, TF over GST control)"
same,binding signal,ELF3,"1.11 fold enrichment (6-mer frequency, TF over GST control)"
same,binding signal,ETV1,"1.06 fold enrichment (6-mer frequency, TF over GST control)"

# From article PMC7862700, “An all-to-all approach to the identification of sequence-specific readers for epigenetic DNA modifications on cytosine”
